# Most compounds without a hit are left out; they make up all but 2% or so of the library.
# Rango-impB inh = Rango-importin beta binding inhibition; Potency, µM (highest dose often 92.2 µM), inactives show at the top dose inhibition of complex formation; 0.031% of 340,000 active; Q14974; Rango CFP/YFP FRET sensor + importin beta, 45 min; calls by dose curve;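 note: 0% = DMSO wells and 100% = buffer wells lacking importin beta; nearly all actives have a fitted effect of over 15% in size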
# Target sequence (Q14974 whole entry, looked up): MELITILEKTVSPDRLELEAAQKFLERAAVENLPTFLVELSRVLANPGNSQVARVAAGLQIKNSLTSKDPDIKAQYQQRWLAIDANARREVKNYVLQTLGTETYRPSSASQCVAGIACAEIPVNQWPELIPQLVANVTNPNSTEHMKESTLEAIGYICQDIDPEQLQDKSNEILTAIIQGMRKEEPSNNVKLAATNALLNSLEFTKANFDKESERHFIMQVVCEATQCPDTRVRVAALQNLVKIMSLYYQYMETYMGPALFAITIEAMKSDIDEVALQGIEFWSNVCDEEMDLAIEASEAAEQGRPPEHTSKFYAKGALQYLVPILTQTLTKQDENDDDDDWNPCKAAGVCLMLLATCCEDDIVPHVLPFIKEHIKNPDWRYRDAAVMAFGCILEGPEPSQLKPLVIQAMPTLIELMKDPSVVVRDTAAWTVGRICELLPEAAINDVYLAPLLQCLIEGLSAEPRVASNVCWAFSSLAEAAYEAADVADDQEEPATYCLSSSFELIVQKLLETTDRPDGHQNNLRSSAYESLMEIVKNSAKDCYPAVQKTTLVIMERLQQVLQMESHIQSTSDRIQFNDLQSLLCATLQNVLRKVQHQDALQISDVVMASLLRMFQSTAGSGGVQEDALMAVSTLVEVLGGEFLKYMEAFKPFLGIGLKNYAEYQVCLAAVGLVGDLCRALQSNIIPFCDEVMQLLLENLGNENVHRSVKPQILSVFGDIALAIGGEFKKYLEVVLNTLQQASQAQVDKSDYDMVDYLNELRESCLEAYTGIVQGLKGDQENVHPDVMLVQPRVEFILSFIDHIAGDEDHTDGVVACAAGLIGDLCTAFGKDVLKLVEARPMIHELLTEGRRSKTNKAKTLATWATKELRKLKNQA
#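 FRET biosensor (snurportin 1 IBB flanked by EYFP and cerulean), 50 nM, with compound 5 min, then 0.125 microM importin beta in PBS, 1 mM DTT, 0.02% Tween-20, 0.1% BSA. CFP/YFP ratio read after 45 min at room temperature; pre-read flags interference.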
# S-ASM inh = human S-ASM enzyme inhibition; placental ASM, HMU-PC fluorogenic substrate, 60 min; Potency, µM (top dose mostly 57.5 µM), for the others: at the top dose activity change, negative = inhibition, usual class: inhibitors; 0.006% of 340,000 active
#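 Human placenta-derived ASM preincubated with compound 10 min at room temperature, then reacted with 9 uM (final) fluorogenic HMU-PC substrate for 60 min at 37 C. Stop solution raises pH to 10; fluorescence read at Ex 386/Em 447 nm.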
# aSyn yeast inh = rescues yeast growth from alpha-synuclein toxicity. 0.14% of 370,000 active. Potency, µM (series often up to 46.1 µM), without a hit: top-dose growth rescue (activation), usual class: activators. AID 652106. Yeast expressing alpha-synuclein, growth rescue, BacTiter-Glo, 24 h; note: % of control where 0% means no effect; nearly all actives have a fitted effect of over 65% in size
#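 Screening used galactose-induced yeast with toxic alpha-synuclein levels, exposed to compound for 24 hr at 30 deg C. Cell growth, read with BacTiter-Glo luminescence, gave the measured signal.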
# Abeta rescue = compounds reversing amyloid beta toxicity in yeast; Potency, µM (doses to about 46.1 µM), hits mostly activators; AID 1347071; 0.063% of 410,000 active; yeast expressing A-beta42, growth rescue, OD600, 48 h; response scale: 0% DMSO, 100% iron-clioquinol control; note: nearly all actives have a fitted effect of over 55% in size
#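 Growth rescue measured by 600 nm absorbance after 48 h yeast culture at 30 C with compound. Values normalized between DMSO and an equimolar ferric chloride plus clioquinol control.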
# Rango dissoc inh = inhibitors of RanGTP-induced Rango-importin beta complex dissociation; O95149+P62826; Biochemical FRET Rango-importin beta, RanGTP-induced dissociation; Potency, µM (doses to about 46.1 µM), inactives show at the top dose activity change, negative = inhibition; 0.071% of 340,000 active; AID 540253; calls by dose curve; note: % of control where 0% means no effect; nearly all actives have a fitted effect of over 45% in size
#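 Quantitative HTS using a FRET biosensor: 0.1 uM Rango, 0.25 uM importin beta, 0.6 uM Ran, 2 mM GTP, 0.2 uM RCC1 final, PBS with DTT, Tween-20 and BSA. Post-read taken 45 min after Ran addition.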
# TDP-43 yeast inh = rescues yeast growth from TDP-43 toxicity | 1.8% of 410,000 active | TDP-43 expressing yeast growth rescue, BacTiter-Glo, 24 h | Potency, µM (doses to about 46.1 µM), inactives show at the top dose growth rescue (activation), actives largely listed as activators | AID 652104; note: % of control where 0% means no effect; nearly all actives have a fitted effect of over 50% in size
#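 Luminescence from BacTiter-Glo reports growth of TDP-43-expressing yeast after 24 hr at 30 deg C with compound. Cells were raffinose-pregrown to mid-log, then seeded in galactose medium at OD600=0.02.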
# * marks the source's active call; other numbers are inactive results; i = inactive; ? = inconclusive; / = not tested or not shown; ! = repeats disagree; [ ] = dose if it differs, or a comment. Unless noted, calls come from the whole dose curve; as a rule, active = well fitted curve in the direction sought with a large enough effect; inconclusive = small, poorly fitted or top-dose-only effect, or another doubt; inactive = no such curve, though single readings can be large; an effect the other way counts as inactive or inconclusive. Potency is the fitted concentration of half-maximal effect.
SMILES,Rango-impB inh,S-ASM inh,aSyn yeast inh,Abeta rescue,Rango dissoc inh,TDP-43 yeast inh
COc1ccc(-c2nc(C)c(CCNS(=O)(=O)c3cc(Cl)ccc3Cl)s2)cc1,/,/,?,i,/,25µM*
COc1ccc(CCNC(=O)c2cc(=O)[nH]c3ccc(S(=O)(=O)N4CCCCC4C)cc23)cc1OC (stereo not given),/,/,/,i,/,9%
O=C1C=C(NC2=CC3OC(c4ccccc4)OCC3OC2=O)CCC1 (stereo not given),-3%,0%,18µM*,i,-6%,13µM*
COc1ccc(CN(C(=O)c2ccc(-c3ccccc3)[nH]2)C(C(=O)NCC2CCCO2)c2ccc(C)o2)cc1 (stereo not given),3%,-24%,27%,i,-7%,11µM*
CCc1nnc(NC(=O)CSc2nnc(-c3ccccc3O)n2CC)s1,4%,4%,0%,i,14%,-8%
COc1ccc([C@H]2CC(=O)C=C(c3ccc4ccccc4c3)C2)cc1OC,-3%,-11%,10%,i,-2%,16µM*
CCc1ccccc1NC(=O)c1cnn(-c2ccccc2)c1C,2%,-2%,-37%,i,21%,14µM*
NS(=O)(=O)c1ccc(N=Nc2c[nH]c(=O)c(O)c2)cc1,?,-10%,-28%,i,23µM*,-39%
CCCN1C(C(=O)c2ccccc2)=C(OC(=O)COc2ccc(C)cc2)c2ccccc2S1(=O)=O,/,/,/,i,/,-79%
COc1ccc(S(=O)(=O)Nc2noc3ccccc23)cc1OC,6%,-2%,-5%,i,-2%,?
CC1CC(=O)N(CC(=O)Nc2ccc(OC(F)(F)F)cc2)c2ccccc2S1 (stereo not given),/,/,5%,i,/,1%
CS(=O)(=O)c1ccc(NC(=O)COc2ccccc2C(=O)Nc2ccccc2)cc1,/,/,-6%,/,/,/
COc1cccc(CNc2ccc([N+](=O)[O-])cc2C)c1,1%,0%,6%,i,-3%,16µM*
COc1ccccc1Nc1ncc2c(n1)CCN(CC(C)C)C2,/,/,/,i,/,20%
Cc1nc(-c2ccc(S(=O)(=O)Nc3cc(Cl)ccc3C)cc2)co1,/,/,?,i,/,22µM*
Cc1ccc2c(/C=C/c3ccc(N(C)C)cc3)ccnc2c1,/,/,-14%,/,/,/
O=C(C1CCN(S(=O)(=O)c2ccc(Cl)s2)CC1)N1CCN(c2ccccc2)CC1,-2%,-3%,21%,i,25%,14µM*
CN(C)c1ccc(C(=O)OCc2cc(=O)n3ccsc3n2)cc1,0%,9%,1%,i,-6%,?
CCOC(=O)c1cccc(NC(=O)c2ccc3c(Cl)c4c(nc3c2)CCC4)c1,/,/,/,i,/,-11%
COC(=O)[C@]12CCCCC=C1N(Cc1ccc(Cl)cc1Cl)C(=O)[C@H](CC(=O)N1CCOCC1)C2,/,/,29%,i,/,18µM*
COc1cccc(C(=O)Nc2ccccc2N2CCOCC2)c1,-2%,-1%,-1%,i,1%,13µM*
CCOC(=O)C1=C(C)Nc2nc(=S)[nH]n2C1c1ccc(Cl)cc1 (stereo not given),2%,-3%,?,i,-1%,22µM*
CC(=O)CSc1nc(-c2ccccc2)c(-c2ccccc2)o1,3%,0%,8%,i,-10%,16µM*
CCc1ccc(C2=CC(c3cccc(C)c3)n3c(nc4ccccc43)N2)cc1 (stereo not given),/,/,/,i,/,13µM*
O=C(c1ccc2nccnc2c1)N1CCN(c2cccc(C(F)(F)F)c2)CC1,?,4%,1%,i,-7%,0%
Cc1ccc(S(=O)(=O)NC(C(=O)Oc2ccc3ccc(=O)oc3c2)c2ccccc2)cc1 (stereo not given),?,i,-18%,i,?,3%
CC(=O)c1ccc(NC(=O)N2CCN(c3cccc(Cl)c3)CC2)cc1,2%,-9%,3%,i,8%,13µM*
O=C1C(N2CCOCC2)=C(n2nnc3ccccc32)C(=O)c2ccccc21,0%,-4%,-36%,i,2%,22µM*
Cc1cccc(-n2ccnc2SCC(=O)Nc2ccccc2C(F)(F)F)c1,/,/,3%,i,/,3%

# High-throughput results deposited in PubChem BioAssay by National Center for Advancing Translational Sciences (NCATS).
